Data as given in PubChem BioAssay (NCATS).
Results filed as inconclusive are left out. Entries that show only a call come without a potency. Active and inactive are the calls of the source. Calls follow the shape of the dose curve; as a rule, active = well fitted curve in the direction sought with a large enough effect; inconclusive = small, poorly fitted or top-dose-only effect, or another doubt; inactive = no such curve, though single readings can be large; an effect the other way counts as inactive or inconclusive.

Experiments:
[1] = target: Tyrosine-protein kinase Yes (Homo sapiens) (UniProt P07947); test: qHTS for small molecule inhibitors of Yes1 kinase: Primary Screen (AID 686947); also: nearly all actives have a fitted effect of over 60% in size; also: potency is read from the fitted curve at half-maximal effect
Summary of the method: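 ADP-Glo luminescence readout; final 4 nM Yes1, 0.1 mM ATP, 0.3 mg/mL poly(E4Y), Tris pH 7.5, MgCl2, DTT, Brij-35. 20 min compound preincubation, 60 min reaction at RT. Normalized to DMSO wells with and without enzyme.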

[2] = qHTS for small molecule inhibitors of Yes1 kinase: Counter Assay (AID 686950);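 also: no kinase present so only ADP-Glo detection of a fixed ADP amount is tested; luminescence from ADP-Glo reporting ADP in a fixed ATP and ADP mixture; series mostly up to about 77 µM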
Summary of the method: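 Enzyme-free detection counter-screen: compounds preincubated 20 min in buffer, then 0.08 mM ATP plus 0.02 mM ADP added for 60 min at room temperature; ADP-Glo luminescence. Buffer 50 mM Tris pH 7.5, 10 mM MgCl2, 150 mM NaCl; normalized to ATP+ADP and ATP-only controls.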

Tyrosine-protein kinase Yes (Homo sapiens), sequence (P07947 whole entry, looked up): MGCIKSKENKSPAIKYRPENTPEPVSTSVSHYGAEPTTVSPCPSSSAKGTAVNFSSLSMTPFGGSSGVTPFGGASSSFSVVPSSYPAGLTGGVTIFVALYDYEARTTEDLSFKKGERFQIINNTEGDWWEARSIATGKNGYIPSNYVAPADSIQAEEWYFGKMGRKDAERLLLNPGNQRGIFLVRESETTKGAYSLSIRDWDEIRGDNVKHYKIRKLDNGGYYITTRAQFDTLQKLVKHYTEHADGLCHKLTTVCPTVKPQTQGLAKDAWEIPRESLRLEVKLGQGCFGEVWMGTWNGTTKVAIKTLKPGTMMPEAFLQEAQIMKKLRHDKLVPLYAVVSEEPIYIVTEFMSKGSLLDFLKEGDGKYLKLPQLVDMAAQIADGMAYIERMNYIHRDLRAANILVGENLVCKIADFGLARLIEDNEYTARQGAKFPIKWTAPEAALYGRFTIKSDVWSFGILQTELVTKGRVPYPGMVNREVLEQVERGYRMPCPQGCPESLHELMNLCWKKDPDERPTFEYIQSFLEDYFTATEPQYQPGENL

## O=C1NC(=O)C(c2ccccc2Cl)=C1Nc1cccc(O)c1
[1]
  Potency: 8.23 µM (active)
[2]
  outcome: inactive

## CS(=O)(=O)CCNCc1ccc(-c2ccc3ncnc(Nc4ccc(OCc5cccc(C(F)(F)F)c5)cc4)c3c2)o1
[1]
  Potency: 6.54 µM (active)
[2]
  outcome: inactive

## Clc1ccc(CNc2nccc(-c3cnn4ncccc34)n2)cc1
[1]
  Potency: inactive
[2]
  outcome: inactive

## FC(F)(F)CNc1nccc(-c2cnn3ncccc23)n1
[1]
  Potency: inactive
[2]
  outcome: inactive

## N#Cc1ccc2c(-c3ccnc(NC4CC4)n3)c(-c3ccc(F)cc3)nn2c1
[1]
  Potency: 26 µM (active)
[2]
  outcome: inactive

## CCN(CC)Cc1ccc(Nc2nccc(-c3cnn4ncccc34)n2)cc1
[1]
  Potency: 7.33 µM (active)
[2]
  outcome: inactive

## CN(c1ccc(NC(=O)NCCN2CCOCC2)cc1)c1ccnc(Nc2ccc(CS(C)(=O)=O)cc2)n1
[1]
  Potency: 11.6 µM (active)
[2]
  outcome: inactive

## CCn1c(-c2nonc2N)nc2cncc(C(=O)NCCNC)c21
[1]
  Potency: 1.3 µM (active)
[2]
  outcome: inactive

## Cn1c(-c2nonc2N)nc2cnccc21
[1]
  Potency: inactive
[2]
  outcome: inactive

## COc1ccc(-c2coc3ncnc(N)c23)cc1
[1]
  Potency: 11.6 µM (active)
[2]
  outcome: inactive

## O=C(Nc1n[nH]c2nc(-c3ccco3)ccc12)C1CC1
[1]
  Potency: 2.32 µM (active)
[2]
  outcome: inactive

## COc1cc(C)c(N(C)C(=O)CN(C)C)cc1Nc1nc(Nc2cccc(F)c2C(N)=O)c2cc[nH]c2n1
[1]
  Potency: inactive
[2]
  outcome: inactive

## O=C(OC1CNC(C#Cc2cc3ncnc(Nc4ccc5c(ccn5Cc5cc(F)ccc5F)c4)c3s2)C1)N1CCOCC1 (stereo not drawn)
[1]
  Potency: 29.2 µM (active)
[2]
  outcome: inactive

## O=C1N=c2ccc(N=Cc3c(O)[nH]c4ccccc34)cc2=N1
[1]
  Potency: 2.92 µM (active)
[2]
  outcome: inactive
